Reference: PubChem BioAssay AID1578 (Sanford-Burnham Center for Chemical Genomics, 2009)
The campaign covered roughly 290,000 compounds. About 3,000 (1%) were called active. No stated cut-off is given here; in the data, active means inhibition mostly above about 36% (no sharp cut-off); inactive means mostly below about 34%. The list comes from a sample in which actives are over-represented; it also holds similar structures and randomly drawn compounds.

Assay: NOD1 signaling inhibitors, primary screen, cell-based, luminescence, uHTS (AID 1578);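 further: HEK-293T reporter cells stimulated with the NOD1 agonist gamma-tri-DAP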
Settings: NOD1-driven NF-kB luciferase reporter cells, at 4 µM, active compounds read high

| Structure (SMILES) | inhibition |
| --- | --- |
| COc1cccc(N2C(=O)N(c3ccccc3Cl)C3CS(=O)(=O)CC32)c1 (centres undefined) | -14.5% (inactive) |
| CCCNCc1cc(OC)c(OCC(=O)Nc2ccccc2)cc1Br | -23.4% (inactive) |
| Nc1nonc1C(=O)N/N=C/c1ccc(-c2cccc([N+](=O)[O-])c2)o1 | 5.4% (inactive) |
| CN(Cc1ccccc1)S(=O)(=O)c1ccc2c(c1)CCC(=O)N2 | -21.5% (inactive) |
| Cn1cc(Br)c(C(=O)n2cc(Br)cn2)n1 | -7.4% (inactive) |
| O=C(NCc1ccccc1)c1ccc2nccnc2c1 | 2% (inactive) |
| COc1ccc(N(C(=O)CCl)C(C(=O)NCCc2ccccc2)c2cccs2)cc1Cl (centres undefined) | 63.5% (inactive) |
| COc1ccc2ccccc2c1CNCc1ccc(C)cc1 | -32.1% (inactive) |
| CCCCN(C)CCNC(=O)c1cc2c(=O)[nH]c3ccccc3c2n1C | -7.1% (inactive) |
| CN(C(=O)CN1CCN(c2ccccc2F)CC1)C1CCCc2ccccc21 (centres undefined) | -20.5% (inactive) |
| O=C(O)Cc1ccc(NC(=S)NCc2ccco2)cc1 | -27.1% (inactive) |
| O=C(COc1ccccc1)Nc1nc(-c2ccc(S(=O)(=O)N3CCOCC3)cc2)cs1 | 3.4% (inactive) |
| CC(c1ccco1)N(C(=O)C12CC3CC(CC(C)(C3)C1)C2)c1ccccn1 (centres undefined) | 31.7% (active) |
| Cc1ccc(OCC(=O)NC(C)c2ccc(Cl)c(Cl)c2)c([N+](=O)[O-])n1 (centres undefined) | -30.1% (inactive) |
| O/N=C\c1ccccc1Oc1ccc(F)cc1 | 8% (inactive) |
| COc1ccc(/C=C/C(=O)O/N=C(\N)c2cccnc2)cc1OC | -10% (inactive) |
| O=C(Nc1ccccc1)C1COc2ccccc2O1 (centres undefined) | -21.9% (inactive) |
| O=[N+]([O-])c1cc(Cc2ccccc2)cc(C=Nc2ccc(N3CCOCC3)cc2)c1O | 34% (inactive) |
| CC(C)(C)n1cnc2cc(NC(=O)c3ccccc3)ccc21 | -12.2% (inactive) |
| COC(=O)Nc1ccc(C)c(NC(=O)OC)c1 | -7.3% (inactive) |
| CC(C(=O)Nc1ccc2c(c1)OCO2)N(c1ccc(Cl)cc1)S(C)(=O)=O (centres undefined) | -9.6% (inactive) |
| Cc1nc2cc(-c3ccccc3)sc2c(=O)n1N | 95.4% (active) |
| CCC(=O)Nc1cccc(C2=NOC3(C2)C[C@H](C(N)=O)N(C(=O)Cc2ccc([N+](=O)[O-])cc2)C3)c1 (some centres undefined) | 0% (inactive) |
| Cc1ccccc1OCCCC(=O)Nc1nncs1 | 51.4% (active) |

| Structure (SMILES) | inhibition |
| --- | --- |
| COc1ccc(NC2CCCN(C(=O)CN3C(=O)c4ccccc4C3=O)C2)cc1OC (centres undefined) | -24.8% (inactive) |
| Cc1[nH]c2ccccc2c1C(=O)/C=C/c1ccccc1Cl | -24.5% (inactive) |
| CCOC(=O)NNC(=O)CCn1c2c(c3ccccc31)CCCC2 | 55.3% (active) |
| O=c1c(Cl)c(NCCCO)cnn1-c1nc2ccccc2[nH]1 | 10.3% (inactive) |
| COc1cc2c(cc1OC)CN(C(=O)COc1ccc(C#N)cc1)CC2 | 10% (inactive) |
| COc1cc2[nH]c(=S)nc(NCc3ccc(Cl)cc3)c2cc1OC | -8.3% (inactive) |
| CN(C)c1ccc(/C=N/Nc2nncc3ccccc23)cc1 | 15% (inactive) |
| Cc1ccc(C2=NN(C(=O)CCC(=O)O)C(c3cccs3)C2)cc1 (centres undefined) | -4.3% (inactive) |
| Cc1ccc(C(=O)n2c(N)nc3ccccc32)cc1 | 41.2% (active) |
| CC(=O)Nc1ccc(N=Cc2c(O)c(C(=O)Nc3ccccc3)cc3ccccc23)cc1 | 39.6% (inactive) |
| CCSc1nnc(NC(=O)c2cc(C)on2)s1 | -22.4% (inactive) |
| Cc1ccc2[nH]c(C)c(/C=C/c3cc[n+](C)cc3)c2c1 | 5.6% (inactive) |
| CCC1(c2ccccc2)NC(=O)N(CC(=O)NCc2ccccc2OC)C1=O (centres undefined) | 0.8% (inactive) |
| Cc1cc(N/N=C/c2cccc(Cl)c2)nc(-n2nc(C)cc2C)n1 | -0.3% (inactive) |
| Cc1ccc2c(c1)cc(CN(Cc1cccnc1)C(=O)NCc1ccccc1)c1nnnn12 | -2.2% (inactive) |
| CCOC(=O)C1=C(C)NC(=O)NC1c1c(OC)ccc2ccccc12 (centres undefined) | -31.2% (inactive) |
| Cc1nnc(NC(=O)CSc2ccc(-c3ccc(Cl)cc3)nn2)s1 | -24.7% (inactive) |
| Fc1ccccc1NC(=S)NCCc1ccc(Cl)cc1 | -79.8% (inactive) |
| O=C(Nc1ccc(Nc2ccccc2)cc1)C(Cl)Cl | -5.4% (inactive) |
| COc1ccc(Nc2nccc(-c3cccc(N)c3)n2)cc1 | 6.7% (inactive) |
| COCCCNC(=S)Nc1cc2oc3ccccc3c2cc1OC | 5.2% (inactive) |
| Cc1ccc(Cn2nc(C)c(NC(=O)CCCn3nc([N+](=O)[O-])c(Cl)c3C)c2C)cc1 | -25.5% (inactive) |
| CCCC(=O)C1=C(O)C(C(=O)OC)C(C)(C)CC1=Nc1ccc(OC)cc1 (centres undefined) | -37.1% (inactive) |
| COc1cc(NS(=O)(=O)c2ccc(NC(=S)NC(=O)c3sc4cc(F)ccc4c3Cl)cc2)nc(OC)n1 | 47.7% (inactive) |

| Structure (SMILES) | inhibition |
| --- | --- |
| CC1CCCN1CC#CC(O)(c1ccccc1)c1ccccc1 (centres undefined) | 0.2% (inactive) |
| O=C(N/N=C/c1cccc2nccnc12)c1ccccc1O | 6% (inactive) |
| O=c1c(-c2ccc(Cl)cc2)c[nH]n1-c1ccccc1 | -5.7% (inactive) |
| CCSC1=N/C(=C\c2ccccc2)C(=O)N1c1ccc(OC)cc1 | 30.2% (inactive) |
| O=C(CN1C(=O)/C(=C/c2ccccc2F)Sc2ccccc21)NCC1CCCO1 (centres undefined) | 9.1% (inactive) |
| COc1ccc(-n2c(Cc3cccn3C)nnc2SCC(=O)Nc2cccc(C)c2C)cc1 | 33.3% (inactive) |
| CSCC(=O)N1CCC(Oc2cccc(C(=O)NCc3ccccn3)c2)CC1 | -24% (inactive) |
| Cc1c(C(=O)N2CCN(c3ccccc3)CC2)sc2ncnc(N3CCN(c4ccccn4)CC3)c12 | 27.4% (inactive) |
| CCN(CC)C(=S)SC1CCCCN(C(=O)c2ccc(F)cc2)C1=O (centres undefined) | -8% (inactive) |
| COCc1cc(=O)[nH]c(=S)[nH]1 | -3.8% (inactive) |
| COCCCNC(=S)N1CCN(S(C)(=O)=O)CC1 | -18.9% (inactive) |
| O=C1c2cccc3cccc(c23)C(=O)N1Cc1ccccc1 | -16.9% (inactive) |
| C/C(=N/NC(=O)c1ccncc1)c1ccc(NC(=O)c2ccccc2)cc1 | -8.8% (inactive) |
| Cc1ccc(S(=O)(=O)CCc2nnc(NC(=O)C3CCCCC3)s2)cc1 | 1.5% (inactive) |
| O=C(C[N+]1(CC#Cc2ccccc2)CCCCC1)c1ccccc1 | 47.4% (active) |
| Cc1cc(Cl)ccc1OCC(=O)NCCCCc1ccccc1 | -5.1% (inactive) |
| Cc1ccc(Sc2cc(NCCCO)c([N+](=O)[O-])c3nonc23)cc1 | 2.1% (inactive) |
| COC(=O)c1cc(N=Nc2sc(N)nc2C)cc(C(=O)OC)c1 | -4.7% (inactive) |
| CCOC(=O)C1CCCN(CCC(=O)Nc2cccc(C)c2)C1 (centres undefined) | -37.8% (inactive) |
| Cc1ccc2c(c1)C1CN(C)CCC1N2C(=S)NC(=O)c1ccc(Br)cc1 (centres undefined) | 61.2% (active) |
| Cc1coc2cc3oc(=O)c(CC(=O)N[C@@H](CC(C)C)C(=O)O)c(C)c3cc12 | -5.8% (inactive) |
| O=C(CCl)N1c2ccccc2CCc2ccccc21 | 94.7% (active) |
| Fc1ccc(-c2nnc(NC3=NCCCCC3)o2)cc1 | 46.2% (inactive) |
| Cc1cc(=O)oc(C)c1C(=O)OCC(=O)c1ccc(Cl)c(Cl)c1 | -32.3% (inactive) |

| Structure (SMILES) | inhibition |
| --- | --- |
| Cc1cc[n+](CC(=O)c2cccc([N+](=O)[O-])c2)c2ccccc12 | -5.3% (inactive) |
| COc1ccc(CNc2ncnc3sccc23)cc1 | 41.7% (inactive) |
| CC(NC(=O)c1ccc2ccccc2n1)c1ccccc1 (centres undefined) | -34.3% (inactive) |
| COc1ccc2[nH]c(=O)c(CN(CC3CCCO3)C(=S)Nc3ccc(C)cc3)cc2c1 (centres undefined) | -18.3% (inactive) |
| CC1CC(NC(=O)c2ncn[nH]2)CC(C)(C)C1 (centres undefined) | 84.5% (active) |
| CCC(Sc1nc2cc(OC)c(OC)cc2c(=O)n1Cc1ccc(OC)cc1)C(=O)NCCOC (centres undefined) | -24.5% (inactive) |
| [S-]C(=Nc1ccc(Cl)cc1)N[n+]1ccccc1 | 104% (active) |
| Cc1c(CC(=O)NCCCC(=O)O)c(=O)oc2cc3occ(-c4ccccc4)c3cc12 | -6.5% (inactive) |
| Cc1ccc(-c2nc(NCc3ccco3)n(S(C)(=O)=O)n2)cc1 | -21.9% (inactive) |
| O=C(CC1NCCNC1=O)Nc1ccccc1 (centres undefined) | -14.1% (inactive) |
| COc1ccc(/C=N/NC(=O)COc2ccc(Cl)cc2Cl)cc1Cn1nc(C)cc1C | -18% (inactive) |
| COc1ccc(OCC(=O)NCCCn2ccnc2)cc1 | 9.1% (inactive) |
| CN(C)c1ccc(/C=C/c2ccc3c4ccccc4ccc3[n+]2-c2ccccc2)cc1 | 71.6% (active) |
| CC(C)(C)c1ccc(-c2cn(-c3ccc(Br)cc3)c3[n+]2CCCS3)cc1 | 57.2% (active) |
| Cc1c(Cl)cccc1NC(=O)Nc1c(C)n(C)n(-c2ccccc2)c1=O | -22.5% (inactive) |
| Cc1ccc2cc(C#N)c(NCc3ccco3)nc2c1 | -2.1% (inactive) |
| COc1cc(O)cc(O)c1C(=O)/C=C/c1ccccc1 | 49.8% (active) |
| CCC(=O)Nc1cc2nn(-c3ccc(C)cc3)nc2cc1C | 58.2% (active) |
| CC(C)NC(=O)CN1C(=O)C(=O)c2ccccc21 | 15.8% (inactive) |
| Cc1ccc(N=Nc2ccc3ccccc3c2O)cc1 | 19% (inactive) |
| O=S(=O)(NC1CCCCC1)c1cccc(-c2nnc(-c3ccccc3)o2)c1 | 8.5% (inactive) |
| O=C(Nc1cnc2ccccc2c1)c1ccncc1 | -21.5% (inactive) |
